# Measured values reported in PubChem BioAssay AID588342 (National Center for Advancing Translational Sciences (NCATS), 2011).
# In all, about 360,000 compounds went through this assay and about 25,000 (6.9%) were called active. Where a call stands in place of a potency, no number is given. Not shown: some 9% with an inconclusive outcome. The call rests on the fitted dose curve; in most records, active means well fitted inhibition curve with a large enough effect; inconclusive means small, poorly fitted or top-dose-only effect; inactive means flat fitted curve, though single readings scatter. The full list was thinned out, with actives kept by preference.
# Molecular target: Luciferin 4-monooxygenase (Photinus pyralis) (UniProt P08659)
# Sequence (P08659 whole entry, looked up): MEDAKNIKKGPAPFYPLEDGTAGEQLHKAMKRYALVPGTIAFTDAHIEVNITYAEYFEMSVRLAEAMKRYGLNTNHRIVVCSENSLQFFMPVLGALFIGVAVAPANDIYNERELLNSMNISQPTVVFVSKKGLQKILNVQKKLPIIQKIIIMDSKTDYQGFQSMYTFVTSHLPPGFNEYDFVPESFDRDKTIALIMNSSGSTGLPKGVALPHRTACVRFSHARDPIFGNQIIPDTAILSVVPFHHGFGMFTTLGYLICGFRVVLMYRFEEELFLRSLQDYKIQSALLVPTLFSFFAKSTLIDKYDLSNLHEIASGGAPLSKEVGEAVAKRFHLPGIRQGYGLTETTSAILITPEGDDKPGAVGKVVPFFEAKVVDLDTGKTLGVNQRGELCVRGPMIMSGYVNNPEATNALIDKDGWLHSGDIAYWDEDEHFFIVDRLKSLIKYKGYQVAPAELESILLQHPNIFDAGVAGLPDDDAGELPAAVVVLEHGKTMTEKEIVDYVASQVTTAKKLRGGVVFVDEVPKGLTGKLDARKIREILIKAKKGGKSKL
# Test: qHTS profiling assay for firefly luciferase inhibitor/activator using purifed enzyme and Km concentrations of substrates (counterscreen for miR-21 project); further: nearly all actives have a fitted effect of over 55% in size
# Details: purified FLuc, luminescence inhibition; series mostly up to 57.5 µM
# Method in brief: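 Biochemical qHTS of compounds, final roughly 60 µM downward over six points, against 10 nM purified firefly luciferase using Km concentrations of substrates (10 uM D-luciferin, 10 uM ATP) in Tris acetate pH 7.5 buffer; luminescence output.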
# Potency means the concentration at half of the fitted maximal effect.
row,Compound,Potency
1,CC1CCCC(NC(=O)c2cc(-c3ccncc3)nc3ccccc23)C1C (centres undefined),inactive
2,Cc1nn2c(=O)cc(COC(=O)c3cccc(NC(=O)COc4ccccc4Cl)c3)nc2s1,3.01 µM (active)
3,COc1ccc(NC(=O)Cn2c(=O)n(Cc3ccc(C(=O)NCc4ccccc4Cl)cc3)c(=O)c3ccccc32)cc1,inactive
4,COc1ccc(S(=O)(=O)c2c(Nc3ccc(C)cc3)sc(C(=O)c3ccc(C)cc3)c2N)cc1,inactive
5,COc1ccc(NC(=O)CC2COc3ccccc3O2)c(OC)c1 (centres undefined),inactive
6,Cc1cc(=O)oc2c(C)c(OC(C)C(=O)NC3CCN(Cc4ccccc4)CC3)ccc12 (centres undefined),inactive
7,COc1cc(C(=O)N2C(=O)c3cccc(N)c3C2=O)cc(OC)c1OC,inactive
8,Cc1cc(Cl)c2oc(C(=O)NC(C)c3ccncn3)c(C)c2c1 (centres undefined),inactive
9,O=C(CN1C(=O)COc2ccc(S(=O)(=O)N3CCCCCC3)cc21)N1CCN(c2cccc(C(F)(F)F)c2)CC1,inactive
10,Cc1ccc(OCC(=O)OCc2cc(=O)n3nc(C4CC4)sc3n2)cc1C,inactive
11,COc1ccc(CCNc2ncnc3onc(-c4ccc(Cl)cc4)c23)c(OC)c1,inactive
12,Cn1c(CC(=O)Nc2ccccc2)nnc1SCC(=O)c1ccccc1,inactive
13,CCOC(=O)c1ccc(N2C(=O)c3n[nH]c(-c4ccco4)c3C2c2ccc(O)cc2)cc1 (centres undefined),inactive
14,CCC(=O)Nc1nc(C)c(C(=O)Nc2cccc(Cl)c2)s1,inactive
15,COc1ccc(CC(=O)N2N=C(C)CC2(O)C(F)(F)F)cc1 (centres undefined),inactive
16,CN(C(=O)c1cccc(OC2CCN(S(=O)(=O)N(C)C)CC2)c1)C1CCOC1 (centres undefined),inactive
17,COc1ccc(-n2ncc3c(N4CCc5ccccc54)ncnc32)cc1,0.379 µM (active)
18,COc1cccc(N(C(=O)c2snc(C(N)=O)c2N)C(C(=O)NCC2CCCO2)c2c[nH]c3ccccc23)c1 (centres undefined),inactive
19,Cc1nc2ccccc2c(=O)n1-c1ccc(NS(=O)(=O)c2ccc(F)cc2F)cc1,inactive
20,Cc1ccc2nc(Nc3ccccc3O)nc(-c3ccccc3)c2c1,inactive
21,COC(=O)c1c(NC(=O)c2ccc(Cl)c(Cl)c2)sc2c1CCCC2,inactive
22,O=C(NC(Nc1nc2ccc([N+](=O)[O-])cc2s1)(C(F)(F)F)C(F)(F)F)c1ccccc1,inactive
23,CCOC(=O)/C(C#N)=C/c1ccc(N2CCCCC2)cc1,2.69 µM (active)
24,CCCCOC(=O)c1[nH]c(C)c(C(=O)OC)c1C,12 µM (active)
25,CSCCC(NC(=O)c1ccco1)C(=O)Nc1cc(C)ccn1 (centres undefined),15.1 µM (active)
26,CCOC(=O)Cn1c(=O)n(C2CCCCC2)c2nc(-c3cccc(OC)c3)nc(C(N)=O)c21,inactive

row,Compound,Potency
1,Cn1c(SCC(=O)N/N=C/c2ccc(O)c(O)c2)nc2ccccc21,inactive
2,COc1cc(Br)cc2cc(S(=O)(=O)c3ccccc3)c(=O)oc12,inactive
3,COC(=O)CNS(=O)(=O)c1ccc(OC)cc1,inactive
4,COc1ccc(CNC(=O)c2ccc3c(c2)nc2n3CCOC2)c(OC)c1,inactive
5,C/C(=N\NC(=O)COc1c(C)cccc1C)c1cccs1,inactive
6,COc1ccc2c(CC(=O)OCC(=O)Nc3ccccc3[N+](=O)[O-])coc2c1,inactive
7,O=C(O)CCC(=O)Nc1ccc(N2CCOCC2)cc1,inactive
8,Cc1c(CCOC(=O)CC23CC4CC(CC(C)(C4)C2)C3)sc[n+]1Cc1ccc([N+](=O)[O-])cc1,inactive
9,CCOC(=O)N1CCc2c(sc3c2c(=O)n(Cc2ccccc2)c(=O)n3CC(=O)Nc2cccc(C)c2)C1,inactive
10,CCOc1cc2[nH]c(=O)n(Cc3ccc(C(=O)NCCN(CC)CC)cc3)c(=O)c2cc1OCC,inactive
11,O=C(/C=C/c1ccccc1[N+](=O)[O-])OC1CCCCC1=O (centres undefined),15.1 µM (active)
12,COc1ccc(C(=O)NCc2ccc(C)cc2)cc1S(=O)(=O)N1CCCC1,inactive
13,CCOC(=O)C1=C(N)N2C(=O)C(C)SC2=C(C(=O)OCC)C1c1cc(OC)c(OC)c(OC)c1 (centres undefined),inactive
14,CSc1ccccc1C(=O)OCC(=O)N1CCN(C(C)=O)CC1,inactive
15,CCCCCc1ccc(-c2ccc(OCC)cc2)nc1,10.7 µM (active)
16,Cc1ccc(OCc2cc(C(=O)N(C)CCc3ccccc3)no2)cc1C,23.9 µM (active)
17,CCn1c(CNC(=O)c2ccccc2)nnc1SCC(=O)N1CCN(c2ccccc2)CC1,inactive
18,Cc1nn(-c2ccccc2)c(Cl)c1/C=C/C(=O)c1ccc(O)cc1,12 µM (active)
19,O=C(Cc1c(F)cccc1Cl)Nc1ccc(-n2cnnn2)cc1,inactive
20,O=C(CN1C(=O)CCn2nc(-c3ccccc3)cc21)NCc1ccccc1,inactive
21,COc1ccc(CNC(=O)/C(C#N)=C/c2cccc(OC)c2OC)cc1,inactive
22,O=c1c2cccnc2n(Cc2cccc(F)c2)c(=O)n1Cc1ccccc1Cl,inactive
23,CCOc1ccccc1NC(=O)C1CCCN(S(=O)(=O)c2cn(C)cn2)C1 (centres undefined),inactive
24,CCCOc1ccc(NC(=O)C2OC3OC(C)(C)OC3C3OC(C)(C)OC23)cc1 (centres undefined),inactive
25,CCN(CC)c1ccc(NS(=O)(=O)c2cc(-c3cc(C)no3)ccc2C)c(C)c1,inactive
26,O=C(N/N=C/c1ccc([N+](=O)[O-])o1)c1cn(-c2ccccc2)nc1-c1ccc(F)cc1,inactive

row,Compound,Potency
1,O=C(O)c1cccc(NC(=S)N/N=C/c2c[nH]c3ccccc23)c1,0.757 µM (active)
2,C=C1CCC(N(O)c2cc(C)on2)C(=C)CCC2C1CC2(C)C (centres undefined),inactive
3,Cc1ccc(C)c(Cn2c(=O)n(CCC(=O)NCc3ccc4c(c3)OCO4)c(=O)c3sccc32)c1,inactive
4,Cc1ccc(/C(N)=N/OC(=O)COc2ccc(Cl)c(C)c2)cc1,inactive
5,Cc1cccc(C)c1NC(=O)Nc1ccccc1-n1ccnc1,inactive
6,Oc1ccc(-c2nc3ccc(Cl)cn3c2Nc2ccc3c(c2)OCO3)cc1,inactive
7,O=C(CCS(=O)(=O)c1cc(Br)cc2c1N(C(=O)C1CC1)CC2)Nc1ccc(C(F)(F)F)cc1,inactive
8,CC(C)NC(=O)C(=O)N/N=C/c1ccco1,inactive
9,Cc1ccc(-n2[nH]c(C)c(/C=N/NC(=O)c3cccc([N+](=O)[O-])c3)c2=O)cc1C,0.426 µM (active)
10,Cc1ccc(/C=N/NC(=O)c2cc3ccccc3cc2O)o1,9.53 µM (active)
11,COc1ccc(C(=O)CSc2nccc(=O)[nH]2)cc1,inactive
12,Cc1ccc(Nc2nc(CSc3nnc(-c4ccncc4)n3-c3ccccc3C)cs2)cc1,21.3 µM (active)
13,COc1cc2[nH]c(=O)n(Cc3ccc(C(=O)NCc4ccc(C)cc4)cc3)c(=O)c2cc1OC,inactive
14,CCNC(=O)CC1C(=O)N(c2ccc(OC)cc2)C(=O)N1CCOC (centres undefined),inactive
15,O=C(Nc1ccc(OC(F)(F)F)cc1)C1CCCN(S(=O)(=O)c2ccc(Br)s2)C1 (centres undefined),inactive
16,Cc1ccc(C(=O)CSc2ccccc2C(=O)O)cc1,4.26 µM (active)
17,N#CC(=C1SC=CS1)c1nc(-c2ccccc2)cs1,7.57 µM (active)
18,Cc1cc(-c2n[nH]c(=S)n2/N=C/C(Br)=C/c2ccccc2)n[nH]1,inactive
19,CN1C(=O)/C(=C/c2ccc(C(=O)NC3CCCC3)cc2)Oc2ccccc21,inactive
20,COc1cc(/C=C2/C(=O)NN(c3ccc(F)cc3)C2=O)cc([N+](=O)[O-])c1O,26.9 µM (active)
21,CN(C)CCCN(C(=O)c1ccc(S(=O)(=O)N2CCCCCC2)cc1)c1nc2ccc(Br)cc2s1,inactive
22,CCOc1ccc(N2C(=O)CC(N(CCc3ccc(OC)c(OC)c3)C(=S)Nc3ccccc3)C2=O)cc1 (centres undefined),inactive
23,CSc1ccccc1-c1nnc(-c2ccc(Cl)cc2)o1,5.36 µM (active)
24,Cc1cc2c(cc3c(SCc4cccc(Cl)c4)nnc(C)n32)o1,inactive
25,Cc1nnc(C)n1-c1ccc(C(=O)Nc2cccc(Br)c2)cc1,inactive
26,CCc1cc2c(cc(C(=O)OC)n2Cc2nc(-c3ccc(C)cc3)oc2C)s1,inactive

row,Compound,Potency
1,CN(Cc1ccccc1)C(=O)c1cn(C)c2ccc(S(=O)(=O)N(C)C3CCCCC3)cc2c1=O,inactive
2,O=C(OCC(=O)N1CCCCCC1)c1cnc(Cl)c(Cl)c1,inactive
3,CC(Sc1nnc(-c2cccs2)n1C1CC1)C(=O)NCC1CCCO1 (centres undefined),inactive
4,COc1cc(C#Cc2ccc3cc(CCCO)oc(=O)c3c2)cc(OC)c1,4.78 µM (active)
5,Cc1ccc(Cl)cc1N(C)C(=O)C1CCCN(c2ncnc3onc(-c4ccc(F)cc4)c23)C1 (centres undefined),inactive
6,O=C1N(Cc2ccc3c(c2)OCO3)c2ccccc2C1(O)c1c[nH]c2ccccc12 (centres undefined),inactive
7,Cc1ccc(S(=O)(=O)CC(=O)Nc2sc(C)c(C)c2C(N)=O)cc1,inactive
8,COc1ccc(S(=O)(=O)N2CCSCC2)cc1,inactive
9,CCCCSc1nc2ccccc2[nH]1,16.9 µM (active)
10,O=C(NCCc1ccco1)c1nn(Cc2ccccc2)c(=O)c2ccccc12,inactive
11,Cc1cc(NS(=O)(=O)c2ccc3oc(=O)c4ncn(C)c4c3c2)ccc1Br,inactive
12,CCN(CC)c1ccc(NC(=O)CN2C(=O)c3cccnc3Oc3ccc(Cl)cc32)c(C)c1,inactive
13,CN1CCN(Cc2c(C(=O)N3CCc4ccccc4C3)nc3ccc(Cl)cn23)CC1,inactive
14,CCc1ccc(NC(=O)CSc2nc3c([nH]c4ccccc43)c(=O)n2-c2cccc(OC)c2)cc1,inactive
15,COc1ccc(NC(=O)Cn2cc(C(=O)c3ccncc3)c(=O)c3cc(C)ccc32)cc1Cl,inactive
16,COc1ccc(-c2[nH]c3c(c2-c2c(-n4cccc4)n(C)c(=O)n(C)c2=O)c(=O)n(C)c(=O)n3C)cc1,inactive
17,Cn1c(=O)[nH]c(=O)c2c1nc(NCCc1ccccc1)n2Cc1ccc(F)cc1,inactive
18,Cn1ncc(Br)c1C(=O)NCc1cccs1,inactive
19,Cc1cc(C)cc(NC(=O)CN2C(=O)c3ccccc3C2=O)c1,inactive
20,CCOC(=O)c1cc(-c2ccccc2)n(CCC(=O)Nc2ccccc2CC)c1C,inactive
21,CCOC(=O)C1(Cc2ccccc2C)CCCN(C(=O)CCc2c(C)noc2C)C1 (centres undefined),inactive
22,Cc1ccc(C(=O)Nc2c(C#N)c(C)c(C)n2Cc2ccccc2)cc1,inactive
23,CCc1ccc(CN(C)C(=O)CCc2nnc(-c3ccc(-c4ccccc4)cc3)o2)nc1,13.5 µM (active)
24,CCCc1c(C(=O)O)cnn1-c1ccc(Cl)cc1,inactive
25,Cc1cc(C(=O)OCC(=O)Nc2ccccc2Cl)c(C)o1,inactive
26,CN(C(=O)CSc1nnc(-c2ccc(C(C)(C)C)cc2)n1C)C1CCS(=O)(=O)C1 (centres undefined),15.1 µM (active)
